# ± gives the standard deviation of the averaged measurements. In all, about 25,000 sequences were measured (“ln(normalized median fluorescence intensity)”: median about 7.9, highest 2% from about 11 on). Shown is part of a subset that was picked to be rich in the highest values.
# Test system: PfAP2-I AP2 domain 3 (GST-tagged)
# Assay: gcPBM binding intensity (ln(normalized median fluorescence intensity)); higher = stronger DNA binding
# Summary of the method: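 In this array assay, P. falciparum DNA-binding domains with a GST tag, expressed in E. coli, were applied for 1 h to primer-extended double-stranded 36-bp intergenic genomic probes and negative controls on an Agilent 4 × 180k array. Bound protein was visualised with Alexa488 anti-GST antibody at 488 nm. Binding intensity is the highest Masliner-normalised natural-log median intensity across replicate spots of either probe orientation.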
row,Sequence,gcPBM binding intensity (ln)
1,TATATGAAGTACACAATACACACTAATTATATATAA [CACACA_site2608],8.155 ± 0.035
2,GTTATTGAAAAAATAGTGCAATATAACAAAGTAAAA,11.4 ± 0.52
3,AAATTATTATCGTTAATATGTATATATGTGCCAAGT [TGCATGCA_negctrl_site557],8.06 ± 0.44
4,TTTTTTTAATAGTGTGCACACAATATACAGAAAAAA [CACACA_site8399],10.1 ± 0.11
5,TTTAATTTATATTTTGTGCACATCTTATTATATATA [GTGCAC_site9630],10.5 ± 0.21
6,TTTTCTTGATTTTGTAGTACATTTTTACGATATTTT [XGTACX_site63],7.94 ± 0.55
7,GTTTATTTATTTTATGTGCACATATAACAAAAAAAA,10.36 ± 0.028
8,TTTTTTTTTATAAATACACACGTACGGGTGCATAAC [CACACA_site8444],10.9 ± 0.73
9,CGATTTTTTAAGTTTGTGCACTTAAAAACTATAACA,10.9 ± 0.54
10,AAAATAAACTATAGTACACACTTATTATTATGAAAT [CACACA_site5488],7.92 ± 0.3
11,GGTGTTTTTCACAGATGTACACAAATAAAAAAGAAA [XGTACX_site4454],8.39 ± 0.47
12,TTTGGGTATACACATACATGCATGTCCTTATATATA [TGCATGCA_site84],7.86 ± 0.63
13,TGTATGTATAATTGAGTGCACAGAAAAAAAAAAGAA,11 ± 0.13
14,ACTAGACAAAATATAATGCACACTATTATTTTTATT [CACACA_site2726],10.9 ± 0.65
15,TAAGAAATAAATAGTACACACATAGACACCCACCGA [CACACA_site1516],8.86 ± 0.15
16,CATATTGGTATGCTCATGCACTTTTATTTTGTTATT [GTGCAC_site9553],8.52 ± 0.53
17,TTTTCTTTTTGTTCGTGTACACACATGAAATTTATA [XGTACX_site3301],8.78 ± 0.68
18,TATTAATAATTAAGTTGTACATTAATTAATATACTG [XGTACX_site6994],7.46 ± 0.41
19,ATATTTTATATATTTGTGCACAATATTATAATATAT,11.04 ± 0.049
20,TTAGTTTATTGGTACTGTACTTTTTTTTTCTCCATT [XGTACX_site8618],8.02 ± 0.33
21,AAGAAAAGCATAGATGCACACATATATATATATATA [CACACA_site8675],9.485 ± 0.078
22,ATATTTTTTTTTTTCACACACATTTATATTGTATTA [CACACA_site5695],8.01 ± 0.79
23,CAGTTGTTAATTTGTGTGCACCAAATATTATACATA,11 ± 0.33
24,AAAATCTAATATAATGCACACATAAAAAAAAATCAA [CACACA_site9211],10.9 ± 0.59
25,GTGTGCAAAAATTGTTGTACATTATATATAAAAAAA [XGTACX_site3246],9.41 ± 0.34

row,Sequence,gcPBM binding intensity (ln)
1,AAATATTATTGACGATGTACTTCTATTCATAAGTAT [XGTACX_site3964],7.55 ± 0.5
2,TTGTTAATAAAAATATTGGAAAGTTTATAAAATTTT [CACACA_negctrl_site1487],7.53 ± 0.52
3,TTTTTTCTTTTCAAGGTGCTTTATAAGAAAAAGGGA [GTGCAC_site9858],11.1 ± 0.89
4,ATAATAATAAAATATATATACAAAGGTGAAATTATA [TGCATGCA_negctrl_site197],7.96 ± 0.58
5,TTTCACTACACAAATACACACAAAAATATATGTGCA [CACACA_site2632],7.91 ± 0.54
6,TTCAAAATAAAAAATTCACACACATATATATATATA [CACACA_site8653],9.28 ± 0.39
7,TCATTTTAATTAAAAGTGCAAAAAATAATATAACTA [GTGCAC_site9968],9.9 ± 0.18
8,TATATTTCAGGGGGGAGTACAAATTTTTTTATATAA [XGTACX_site1600],11 ± 0.52
9,TGAAAAAAAAAAAAAAAAAAAAGAAAAAAAAAAAAA [CACACA_negctrl_site709],7.82 ± 1.2
10,TTCATTCAAATTAACGTGCACATTATTAGTAAAAAC,11.05 ± 0.035
11,TTTTTTTTTAATTATGCATGTAAATTATATATTATA [TGCATGCA_site335],8.55 ± 1.1
12,TTTTACATATACATGTGTACATAACAAAGAATGTTT [XGTACX_site2406],7.88 ± 0.57
13,TATATATATTTATGCACACAAAATATATTATAGAAT [CACACA_site3740],9.99 ± 0.4
14,TTTTTTTTTTTTTGTACATGCAAATATTATGAACAC [TGCATGCA_site571],8.28 ± 0.53
15,TTGTTGTGTATTATCGTGCACATAATATAAAAGATT,11.11 ± 0.078
16,TTTCATTTAGCTTTTACACACTATATATCATTGATT [CACACA_site6158],7.89 ± 0.68
17,TTATTAAAAATGGTATGTACGCACATAATATATATA [XGTACX_site3230],8.56 ± 0.51
18,AAGAAGAGTTATTGTAGTACATTTTTAAATGTAATA [XGTACX_site7664],7.73 ± 0.34
19,AATATATTTATATAGTGTACATTTTTTATATATGTA [XGTACX_site8142],7.67 ± 0.18
20,ATACAAGAATTAAACACACACAAAATATAAATTCTT [CACACA_site3005],7.85 ± 0.71
21,ATTATTTGATTAAAGGTGCAAGGATAATAATAAAAC,9.47 ± 0.17
22,TACAATCTAAAATACACACGCACACCGAAAAAAAAA [CACACA_site3520],8.13 ± 0.37
23,TGTTTTTTTATTTTCACACATAATCCAATTATACAT [CACACA_site6070],8.22 ± 0.55
24,TCCGCATGTACATGGGTGCACATAACACCCATTTAA [GTGCAC_site9881],10.4 ± 0.44
25,GAAATTACTTTATAAACACACATTTATTTTATTTTA [CACACA_site7007],7.95 ± 0.26

row,Sequence,gcPBM binding intensity (ln)
1,TAAAAATTCAATTGCACACGCACATATTTTAATAAG [CACACA_site2014],8.8 ± 0.057
2,TTTTCAATTAATAATACACACATGTATTTATTATTA [CACACA_site5774],7.83 ± 0.34
3,TAAAATTTGTACATAGTGCAATTTTTTTTTTTTTTT,9.81 ± 0.099
4,TTGTTCATTATGCACAGTACATAAAAAGTAAAAAAA [XGTACX_site2403],10 ± 0.65
5,AAAAATGGAATTATCTGTACATATATAGTTTTTAAA [XGTACX_site5580],7.44 ± 0.33
6,TAAAATATTATCTACGCACACATTAAAATAAAAAAA [CACACA_site3709],8.32 ± 0.2
7,AAATATAATAATACATTGCACATATATTATATATAT [TGCATGCA_negctrl_site611],8.53 ± 0.64
8,AATAAAGAAGAAGAAAGTACACATTTCACAAAGGGG [XGTACX_site1308],8.23 ± 0.21
9,ATTATGCACCAACACACACACACACCCCTAAAAAAT [CACACA_site2568],11.4 ± 0.79
10,TAAAATAAAAATATAGTGCACAGATTTTGATATTTT [GTGCAC_site9696],11.2 ± 0.23
11,GTGGTATAAATTTTATGTACTTAATAACTCATTAAT [XGTACX_site5555],7.79 ± 0.28
12,TATTTTATATAAAGGTGTACTTATACAAAAATATAT [XGTACX_site7435],8.14 ± 0.28
13,TCTACAATTATAATTACACACTATAAAAAAGAAAGA [CACACA_site2984],7.96 ± 0.35
14,TAAAATATGTCATGGGTGCTTCTTTTTATACCTATG [GTGCAC_site9888],8.49 ± 0.38
15,TTTATATTATTATATCTTATTAATTATTTATCATTT [TGCATGCA_negctrl_site73],7.28 ± 0.58
16,AATATCATTATATAAGTGCATTTTTTAAAAGATAAA [GTGCAC_site9479],9.04 ± 0.22
17,ATAGAAGGCAACTTGGTGCACAAAAAAAAAAATAAT,11.6 ± 0.25
18,AATGCTATCATTAATGCACACATTTAAAATTAATAT [CACACA_site3548],11 ± 0.55
19,AAGGAGAAATATTGCACACGTGCAAAATGGTATGAG [CACACA_site259],11.1 ± 0.35
20,TATATATATTTATGCACACAAAATATATTATATAAT [CACACA_site5955],9.86 ± 0.38
21,GTACACCTATAATATACACACAACAAATATGCACAT [CACACA_site6603],9.64 ± 0.39
22,ATATATTTTAGGAGAGTGCATTTAATATTATTTAAT [GTGCAC_site9444],10.7 ± 0.62
23,AAGTTATATTTGTGTACACATAATTTTATACTAATA [CACACA_site5553],8.82 ± 0.33
24,TGTGCATAATTTTGTGCACACCACGCTAATAATTTT [CACACA_site2915],11.4 ± 0.48
25,ATATCTTATAATACGGTGCACTTGACATGAACAACT [GTGCAC_site9987],10.7 ± 0.3

row,Sequence,gcPBM binding intensity (ln)
1,AATATGTTATAAATATGTTATAAATAATAAATAAAT [GTGCAC_negctrl_site135],7.74 ± 0.62
2,TTAACATAAATATATACACACCAATGATGGCATTTA [CACACA_site4952],7.51 ± 0.52
3,AAAAAAAAAAGACACACACACACATACACATACATA [CACACA_site7362],7.96 ± 0.29
4,TAATTTTCAATAATTTGTACATAATTTTTATAAATT [XGTACX_site8133],7.49 ± 0.3
5,ATTCAAAAGGTTTAATGTACGTGATGTTTCACAAAT [XGTACX_site784],7.74 ± 0.5
6,AATTAATGGTTAAAGGTGCACAATACATATATTACA [GTGCAC_site9943],11.32 ± 0.035
7,TATATTTAGAGAGAGACACACAAAGGGACTTACACA [CACACA_site2545],7.82 ± 0.71
8,CTATGCATTTATAGTGCATGTAAAATATAAGATAAT [TGCATGCA_site71],9.86 ± 0.085
9,AAATAAATACATAATACATGCATATTTAATATATAG [TGCATGCA_site135],7.93 ± 0.25
10,TTTTTTTTTTTTTTGGTGCACATAGAAATTCTAAAA [GTGCAC_site9809],10.9 ± 0.6
11,TCTTTTTTTTTTATTTGTACTTATTTTTTTCAAAAA [XGTACX_site3403],8.24 ± 0.51
12,TTTATATCATTACAAGTGCATATCATCATAAATTCT [GTGCAC_site9878],8.81 ± 0.3
13,TTAATTATTATATAAGTGCAATAATAAAAAGTTGTA [GTGCAC_site9552],10.7 ± 0.76
14,ATATATATATATGTAGTGCATTTTATATATAATATT,9.875 ± 0.035
15,ATTAAAAGTTTATACAAATAAAAAACAAAACAAAAA [CACACA_negctrl_site1030],7.7 ± 0.55
16,ATTTTATATACAAAATGTACATATTTATTATATATG [XGTACX_site6732],7.74 ± 0.5
17,TAAATTTAGAAACACACACACATATATATATATATA [CACACA_site847],9.36 ± 0.38
18,ATTTTTATTTTATATACACACAATAATAATATAATA [CACACA_site4015],7.83 ± 0.43
19,TTATCGGTATAATATAGTACATATAGATATATAATA [XGTACX_site1440],7.7 ± 0.39
20,AAATAAATAAATAGAGTGCATATATATATATATTTT,10.01 ± 0.042
21,AACAATTATTTATCTACACACTTTTATGTTATTTAC [CACACA_site9],7.88 ± 0.67
22,TAATATATAACGTGCACACACACATTTACGTATGAA [CACACA_site1832],10.86 ± 0.064

# — the supplement of paper PMC11417369
